TR SRC2 fluor cs – alters Texas Red total fluorescence, flagging assay interference | TRb/SRC2 Texas Red total fluorescence interference | Potency, µM (top dose mostly 106 µM), without a hit: at the highest dose fluorescence change, negative = quenching | 0.29% of 280,000 active | AID 1479; active = well fitted curve in either direction with a large enough effect; inconclusive = small, poorly fitted or top-dose-only effect
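Flags fluorescent or light-absorbing compounds by total fluorescence, S + 2P, at 555 nm excitation and 632 nm emission. Mixture: 20 nM Texas Red SRC2 peptide, 0.6 uM human TRb LBD, 1 uM T3, 5% DMSO; compound exposure 5 h at ambient temperature.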
TRb SRC2 PPI – inhibitors of human thyroid hormone receptor beta-SRC2 interaction. P10828. TRbeta-SRC2 peptide binding, fluorescence polarization; receptor liganded with 1 µM T3. Potency, µM (titrated, usually from 106 µM), for inactives: top-dose activity change, negative = inhibition, usual class: inhibitors. 0.065% of 280,000 active. AID 1469;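 also: plate controls were bound peptide for no effect and peptide without receptor for full effect; nearly all actives have a fitted effect of over 50% in size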
Target sequence (P10828 whole entry, looked up): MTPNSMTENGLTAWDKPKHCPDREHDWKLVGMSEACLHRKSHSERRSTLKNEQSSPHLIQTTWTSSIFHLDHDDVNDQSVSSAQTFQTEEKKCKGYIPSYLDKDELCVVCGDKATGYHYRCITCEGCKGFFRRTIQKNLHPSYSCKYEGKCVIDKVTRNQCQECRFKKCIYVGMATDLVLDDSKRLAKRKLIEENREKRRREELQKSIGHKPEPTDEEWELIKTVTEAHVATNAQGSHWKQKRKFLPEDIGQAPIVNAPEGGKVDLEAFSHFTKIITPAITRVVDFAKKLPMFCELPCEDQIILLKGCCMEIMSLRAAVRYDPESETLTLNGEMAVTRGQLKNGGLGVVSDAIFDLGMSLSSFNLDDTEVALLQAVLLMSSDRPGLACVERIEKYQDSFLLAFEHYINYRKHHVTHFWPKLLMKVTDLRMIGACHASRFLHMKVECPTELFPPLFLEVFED
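Fluorescence polarization of 20 nM Texas Red SRC2 peptide (20-aa NR interaction domain) bound to 0.6 uM human TRb ligand-binding domain, with 1 uM T3, after 5 hr at ambient temperature; inhibition seen as decreased polarization.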
Tau fluor counter – counter-screen for tau fibril formation inhibitors. Potency, µM (top dose mostly 57.7 µM), for inactives: top-dose activity change, negative = decrease. 0.93% of 280,000 active. AID 1463. tau K18 P301L Alexa594 fluorescence, heparin fibrillization; also: nearly all actives have a fitted effect of over 55% in size
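Human tau K18 P301L (15 uM unlabeled, 0.24 uM Alexa 594-labeled) in 100 mM sodium acetate pH 7 with 20 uM heparin, 6 hr at 37 C. ThT 30 uM added, 1 hr ambient; Alexa 594 FP and total fluorescence read at 555/632 nm.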
Tau fibril ThT – blocks human tau fibril formation measured by thioflavin T | AID 1460 | 2.1% of 270,000 active | recombinant tau K18 P301L (four-repeat tau fragment), heparin-induced fibrillization, ThT fluorescence | P10636 | Potency, µM (top dose mostly 57.4 µM), for inactives: at the top dose activity, negative = inhibition, usual class: inhibitors; also: nearly all actives have a fitted effect of over 55% in size
Target sequence (P10636 561-689 P618L limits assumed): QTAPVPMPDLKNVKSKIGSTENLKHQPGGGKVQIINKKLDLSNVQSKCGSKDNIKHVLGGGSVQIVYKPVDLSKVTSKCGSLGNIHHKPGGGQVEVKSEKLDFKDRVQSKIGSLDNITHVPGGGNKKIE
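Recombinant human tau K18 fragment […] carrying P301L, 15 uM unlabeled plus 0.24 uM Alexa 594-labeled, was fibrillized with 20 uM heparin in 100 mM sodium acetate pH 7 for 6 hr at 37 C; 30 uM ThT fluorescence read after 1 hr.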
Tau fibril FP – tau fibrillization inhibition (FP). P10636. K18 P301L tau heparin fibrillization, Alexa594 FP, 6 h. Potency, µM (highest dose often 57.7 µM), for the others: top-dose activity, negative = inhibition, usual class: inhibitors. 0.39% of 280,000 active. AID 1468; also: nearly all actives have a fitted effect of over 55% in size
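Read-out: fluorescence polarization of Alexa 594-labeled tau (0.24 uM), 555 nm excitation, 632 nm emission. Mixtures held 15 uM unlabeled K18 P301L, compound and 20 uM heparin, pH 7 acetate buffer, incubated 6 hr at 37 C.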
The depositor's hits bear a star; ? = inconclusive; / = no result shown; [ ] = remark or other dose. Most compounds without a hit are left out; they make up all but 3% or so of the library. Unless noted, calls follow the shape of the dose curve; as a rule, active = well fitted curve in the direction sought with a large enough effect; inconclusive = small, poorly fitted or top-dose-only effect, or another doubt; inactive = no such curve, though single readings can be large; an effect the other way counts as inactive or inconclusive. Unless noted, % is scaled to controls: 0 for no effect and ±100 for the full control effect; potency is read from the fitted curve at half-maximal effect.

SMILES	TR SRC2 fluor cs	TRb SRC2 PPI	Tau fluor counter	Tau fibril ThT	Tau fibril FP
COc1ccc2c(c1)C(=NNC(=O)c1ccccn1)c1cc(OC)ccc1-2	1%	-27%	-10%	?	-8%
Cn1ccc2c(OCC(=O)Nc3cc(C(F)(F)F)ccc3Cl)cccc2c1=O	2%	1%	-8%	-15%	-9%
Cc1cc(C)cc(/C=C/C2OCC(O)C2Oc2ccc(C3CCCC3)cc2)c1 (configuration not stated)	0%[11.2 µM]	3%[11.2 µM]	-16%[11.6 µM]	-8%[11.5 µM]	0%[11.6 µM]
Cc1cc(N=Nc2c(O)c3ccccc3[nH]c2=O)ccc1N=Nc1ccc(C(=O)N(C)C)cc1	-4%	-3%	?	2.2µM*	-9%
O=[N+]([O-])c1ccccc1-c1ccc(/C=N/n2cnnc2)o1	-3%	5%	-6%	?	3%
CCOC(=O)C1=C(CSc2nc3c(cc2C#N)CN(C)CC3)OC(N)=C(C#N)C1c1ccc(F)cc1 (configuration not stated)	2%	-26%	?	16µM*	?
NC(=S)n1[nH]c(-c2ccc([N+](=O)[O-])cc2)c(N=Nc2cccc(Cl)c2)c1=O	-9%	-1%	14µM*[quencher]	13µM*	6%
COc1ccc2c(=O)c(OC)c(-c3ccccc3)oc2c1	?	-12%	?	?	-4%
Cc1c(NC(=O)Nc2ccc(Cl)c(Cl)c2)sc2nc3n(c(=O)c12)CCC(C)CC3 (configuration not stated)	-1%	3%	?	-1%	?
CC(=O)Nc1sc(NC(=O)c2ccc(Cl)cc2)nc1-c1cccs1	1%	-4%	-25%	?	0%
C=CCN1c2ccccc2[C@]23C[C@@H](C(=O)OC)N(S(=O)(=O)c4ccc(C)cc4)C2=NC(C(=O)OC)=C(C(=O)OC)[C@H]13	-1%[11.2 µM]	4%[11.2 µM]	6%[11.6 µM]	5%[11.5 µM]	12%[11.6 µM]
CCc1ccc(Nc2cc(C(=O)NCCCN3CCOCC3)c3ccccc3n2)cc1	-2%	-5%	16µM*[quencher]	?	?
Cc1ccc(NS(=O)(=O)c2ccc(Br)s2)nc1	0%	7%	-15%	28µM*	?
Cc1ccc(NC(=O)c2nn(C)c3c2CS(=O)(=O)c2ccccc2-3)c(Cl)c1	?	-8%	-11%	-14%	-3%
O=[N+]([O-])c1cccc(N/N=C/c2cccc(O)c2O)c1	-12%	-6%	16µM*[quencher]	7.9µM*	5%
Cc1ccc(Nc2nnc(SCC(=O)Nc3cccc(S(=O)(=O)N4CCCCC4)c3)s2)cc1	0%	12%	7.9µM*[quencher]	-1%	-13%
Cc1sc2c3ccsc3ccc2[n+]1C	-1%	5%	-22%	25µM*	20µM*
CCOc1ccc(NC(=O)NC(C)c2c(-n3cccc3)sc3c2CCN(CC)C3)cc1 (configuration not stated)	4%	-7%	?	-13%	12%
N#CC(=C(/N)Sc1ccccc1N)/C(C#N)=C(\N)Sc1ccccc1N	-4%	6%	18µM*[quencher]	14µM*	/
CCN1CCN(c2cc(C)c3cc(NC(=O)Cc4ccccc4OC)ccc3n2)CC1	-1%	0%	-4%	-9%	?
COc1ccc(/C(C#N)=C/c2ccccn2)cc1	-3%	6%	-26%	?	-5%
CSCC[C@@H]1NC(=O)[C@@H](NC(=O)[C@H](CCCNC(=N)N)NC(=O)[C@H](CC(C)C)NC(=O)[C@H](CCSC)NC(=O)[C@H](CC(=O)O)NC(=O)[C@H](Cc2ccccc2)NC(=O)[C@@H](N)CC(=O)O)CSSC[C@@H](C(=O)N[C@@H](Cc2c[nH]c3ccccc23)C(=O)N[C@@H](CCC(N)=O)C(=O)N[C@H](C(=O)O)C(C)C)NC(=O)[C@@H]2CCCN2C(=O)[C@H](CCCNC(=N)N)NC(=O)[C@H](Cc2ccc(O)cc2)NC(=O)[C@H](C(C)C)NC(=O)[C@H](CCCNC(=N)N)NC(=O)CNC(=O)[C@H](CC(C)C)NC1=O	-4%	-5%	/	/	/
O=C(CSc1nnc(-c2cccs2)o1)Oc1ccc(Cl)cc1	-3%	4%	1%	-10%	-3%
COc1ccc(N/N=C(/C(N)=O)C2=NC(C)(C)Cc3ccccc32)cc1	-2%	8%	?	7.9µM*	15%
O=C(Nc1ccc(Cl)cc1)/C(=C/c1ccc([N+](=O)[O-])cc1)c1nc2ccccc2s1	-2%	3%	-25%	14µM*	?
SMILES	TR SRC2 fluor cs	TRb SRC2 PPI	Tau fluor counter	Tau fibril ThT	Tau fibril FP
NC(=S)n1[nH]c(-c2ccc([N+](=O)[O-])cc2)c(N=Nc2ccc(O)cc2)c1=O	-3%	-4%	?	3.2µM*	15%
CO[Si](CCCOCC1CO1)(OC)OC (configuration not stated)	-1%[201 µM]	0%[201 µM]	/	/	/
CC(C)/C=C1\CC/C(=C\c2ccc(N(C)C)cc2)C1=O	6%	0%	16%	2µM*	19%
Cc1cc(NC(=O)Nc2ccc3c(ccn3C)c2)sn1	-6%	4%	13µM*[quencher]	?	?
CCOc1ccccc1CNC(=O)C1CCN(c2nc3ccccc3nc2C(F)(F)F)CC1	0%	0%	0%	7%	-4%
C=C1Cc2c(Cl)cc3[nH]c4c5c3c2[C@@]2(O)[C@@H]1C[C@@H]2C(C)(C)O[C@H]5[C@@H]1CC[C@@]2(O)[C@@]35O[C@@H]3[C@@H](O)[C@@H](C(=O)O)O[C@H]5CC[C@]2(C)[C@@]41C	-1%	3%	-33%	-19%	6%
CC[C@H]1O[C@]2(CC[C@@H]1C)C[C@@H]1C[C@@H](C/C=C(\C)C[C@@H](C)/C=C/C=C3CO[C@@H]4[C@H](O)C(C)=C[C@@H](C(=O)O1)[C@]34O)O2	-6%[201 µM]	3%[201 µM]	/	/	/
CCn1c(O)c(N=Nc2ccc(Cl)c(C(=O)O)c2)c2ccccc21	-4%	3%	-9%	4.5µM*	7%
CC(C)Cn1cc(C(=O)N2CCOCC2)c2c3ccccc3n(C)c2c1=O	-5%	4%	-18%	-8%	-6%
Cc1nn2c(NCC(C)C)c3c(nc2c1-c1ccccc1)CCC3	2%	-15%	-5%	-11%	2%
CO[C@H]1COC(=O)[C@H](C)NC(=O)C/C=C\[C@@H](C)[C@@H](NS(=O)(=O)c2ccc(C)cc2)COC(=O)[C@H](OCc2ccccc2)/C=C\[C@@H]1C	0%[11.2 µM]	-1%[11.2 µM]	-11%[11.6 µM]	-11%[11.5 µM]	4%[11.6 µM]
COc1ccc(NC(=O)c2cccs2)cn1	1%	-4%	-20%	-13%	-9%
O=C(CN1CCN(CC(=O)Nc2ccccc2F)CC1)Nc1ccc(Cl)c(C(F)(F)F)c1	-4%	1%	?	-10%	?
Cc1ccc(NC(=O)c2ccc(NCCN)c([N+](=O)[O-])c2)cc1Cl	-2%	7%	?	13µM*	5%
Cc1cccn2c(Nc3ccccc3)c(-c3cccs3)nc12	-1%	5%	?	?	9%
Cc1[nH]c2ccccc2c1/C=N/Nc1ccc([N+](=O)[O-])cc1	-6%	-2%	-1%	0%	4%
CCOC(=O)c1sc(NC(=O)Nc2ccccc2Cl)cc1C	0%[53 µM]	-1%[53 µM]	8.9µM*[quencher]	-8%	?
Cc1cccc(CSc2nc3c(c(-c4cccs4)c2C#N)CN(C)CC3)c1	-1%	-5%	25µM*[quencher]	16µM*	-4%
Cc1cccc(C)c1NS(=O)(=O)c1ccc(NS(=O)(=O)c2ccc3c(c2)OCCO3)cc1	0%	9%	?	?	?
Cc1ccc(C2=NC(=O)/C(=C/c3cc(O)c(O)c(Br)c3)S2)cc1	0%	11%	2.8µM*[quencher]	4µM*	?
Cc1nc2nc(SCc3c(F)cccc3Cl)nn2c(C)c1Cc1ccccc1	-2%	3%	-9%	-9%	10%
O=c1c(O)c(-c2ccc(O)c(O)c2)oc2cc(O)ccc12	-1%	-4%	?	5µM*	9%
CN(C(=S)Nc1ccc(SC(F)F)cc1)c1ccc(O)cc1	-15%	?	?	2.5µM*	?

Screens: PubChem, National Center for Advancing Translational Sciences (NCATS)
